Results on 57 molecules are retold here after PubChem BioAssay AID1259421 (Broad Institute, 2018).

Where “and” joins values, the source holds several entries; their conditions need not be identical. Identical values can stand only once. About 610 (9.5%) of roughly 6,400 compounds were called active. Rule as the data show it: active = activity change below about -70%; inconclusive = no clear call, values can overlap the other calls; inactive = above that. What follows is part of a selection rich in actives, with near analogues and random picks from the rest.

The test is described as follows: T. gondii ME49Luc in HeLa cells, luciferase assay, 72 h, no IFN-y (AID 1259421). The conditions noted are these: active compounds read low, concentration not given here.
Take `N#CC(O[C@@H]1O[C@H](CO[C@@H]2O[C@H](CO)[C@@H](O)[C@H](O)[C@H]2O)[C@@H](O)[C@H](O)[C@H]1O)c1ccccc1` (some centres not stated): the activity change, negative = inhibition is 19% (inactive).
Take `C=C(C)CN1CC[C@]23c4c5ccc(O)c4O[C@H]2c2[nH]c4ccccc4c2C[C@@]3(O)C1C5`: the activity change, negative = inhibition was 3.03% (inactive) and 27.5% (inactive).
The figure for `O=[N+]([O-])NC1=NCCN1Cc1ccc(Cl)nc1` is 8.16% (inactive); for `CN1C(=O)CC(=O)N(c2ccccc2)c2cc(Cl)ccc21` it is 7.34% (inactive).
The figure for `CCN1C[C@]2(OC(=O)c3ccccc3NC(C)=O)CCC(OC)[C@]34C1[C@H](CC23)[C@@]1(O)CC(OC)[C@H]2CC4C1(O)[C@H]2OC` (some centres not stated) is -6.02% (inactive); for `CN[C@@H](C)[C@H](O)c1ccccc1` it is -0.966% (inactive); for `CC[C@@]1(O)C(=O)OCc2c1cc1n(c2=O)Cc2cc3ccccc3nc2-1` it is -82.2% (active) and -91.4% (active).
The figure for `CCNC(=O)[C@H]1O[C@@H](n2cnc3c(N)ncnc32)[C@H](O)[C@@H]1O` is -4.22% (inactive).
`CCCCC/C=C\C/C=C\C/C=C\C/C=C\CCCC(=O)Nc1ccc(O)cc1`: the activity change, negative = inhibition is -78.5% (active).
As to `CCCN1CCO[C@H]2c3cc(O)ccc3OC[C@@H]21`, the activity change, negative = inhibition was -9.29% (inactive).
With `CCN(CC)CCOC1CCC2(C)C(=CCC3C4CCC(=O)C4(C)CCC32)C1` (configuration not stated) the figure was -5.47% (inactive); with `CC1(C)CC(O)CC(C)(C)N1O`, 8.37% (inactive) and 5.38% (inactive) and 2.68% (inactive); with `CCCCC(CC)COC(=O)c1ccccc1C(=O)OCC(CC)CCCC` (configuration not stated), 9.98% (inactive).
The figure for `CCCCC/C=C\C/C=C\C/C=C\C/C=C\CCCC(=O)NCCO` is 34.9% (inactive); for `CC(=O)[C@H]1CC[C@H]2[C@@H]3CC[C@H]4C[C@H](O)CC[C@]4(C)[C@H]3C(=O)C[C@]12C` it is 12.1% (inactive); for `O=C(Nc1ccncc1)C(=O)c1cn(Cc2ccc(Cl)cc2)c2ccccc12` it is -75.2% (active).
Consider `O=C(N[C@H]1CN2CCC1CC2)c1cc2cccc(Cl)c2s1`, for which the activity change, negative = inhibition was 25.6% (inactive).
With `CC[C@@H]1[C@@H](C)O[C@@](O)([C@@H](C)[C@H](O)[C@H](C)[C@H]2OC(=O)/C=C/C=C/[C@H](C)[C@H]([C@@H](C)[C@@H](O)[C@H](C)[C@@]3(O)C[C@@H](O[C@H]4C[C@H](O)[C@H](O)[C@H](C)O4)[C@H](CC)[C@@H](C)O3)OC(=O)/C=C/C=C/[C@H]2C)C[C@H]1O[C@H]1C[C@H](O)[C@H](O)[C@H](C)O1` the figure was -83.6% (active); with `C[C@@H]1O[C@@H](O[C@H]2C[C@@H](O)[C@]3(CO)C4C(CC[C@]3(O)C2)[C@@]2(O)CC[C@H](C3=CC(=O)OC3)[C@@]2(C)C[C@H]4O)[C@H](O)[C@H](O)[C@H]1O` (some centres not stated), -88.6% (active).
For the molecule `C/C(=C\c1csc(C)n1)[C@H]1C[C@@H]2O[C@]2(C)CCC[C@H](C)[C@H](O)[C@@H](C)C(=O)C(C)(C)[C@@H](O)CC(=O)O1`, the activity change, negative = inhibition is -66.8% (inactive).
The figure for `CC(C)=CCC[C@]1(C)C=Cc2c(O)c3c(c(CC=C(C)C)c2O1)O[C@]12C(=C[C@@H]4C[C@H]1C(C)(C)O[C@@]2(CC=C(C)C(=O)O)C4=O)C3=O` is -83.4% (active); for `CN1CCc2cc(Cl)c(O)cc2[C@H]2c3ccccc3CC[C@@H]21` it is -4.73% (inactive); for `C[C@]12CCC3c4ccc(OC(=O)N(CCCl)CCCl)cc4CCC3C1CC[C@@H]2O` (some centres not stated) it is -52.4% (inactive).
With `C[C@]12CC[C@H](O)C[C@H]1CC[C@@H]1[C@@H]2CC[C@]2(C)[C@@](O)(c3ccoc3)CC[C@]12O` the figure was 2.9% (inactive).
The figure for `CC(N)Cc1c[nH]c2ccc(OCc3cccs3)cc12` (configuration not stated) is 1.64% (inactive) and -1.85% (inactive); for `Cc1[nH]cnc1CCN` it is 7.41% (inactive); for `CNc1ccccc1C(=O)O` it is -1.44% (inactive).
With `CN(C(=O)Cc1ccc(Cl)c(Cl)c1)[C@H](CN1CCCC1)c1ccccc1`, the activity change, negative = inhibition is 8.8% (inactive) and 17.5% (inactive).
With `CC(=O)Oc1ccc(/C=C/c2cc(OC(C)=O)cc(OC(C)=O)c2)cc1` the figure was 11.4% (inactive).
With `Cc1c2ccncc2c(C)c2c1[nH]c1ccccc12`, the activity change, negative = inhibition is -83.1% (active).
As to `CN1CC2CCCC(C1)C2OC(=O)C(O)(c1ccccc1)C1CCCC1` (configuration not stated), the activity change, negative = inhibition is 36% (inactive).
The figure for `NC1=NC(=O)N2CC12` (configuration not stated) is 6.84% (inactive); for `CC(=O)[C@H]1CC[C@H]2[C@@H]3CC[C@H]4C[C@H](O)CC[C@]4(C)[C@H]3CC[C@]12C` it is 2.36% (inactive).
With `c1ccc2c(c1)[nH]c1cnccc12` the figure was -0.879% (inactive).
The figure for `CC(=O)O[C@H]1C[C@@H](OC(C)=O)C(C)(C)C2C[C@@H](OC(C)=O)[C@]3(C)C(CC[C@@]4(C)[C@H](c5ccoc5)C(=O)[C@H]5O[C@]543)[C@]21C` (some centres not stated) is 11.1% (inactive).
As for `C[C@@H]([C@H](O)c1ccccc1)N(C)C`, the activity change, negative = inhibition is -0.751% (inactive) and -3.37% (inactive).
With `O=C1NC(=O)c2c1c1c3ccccc3n3c1c1c2c2ccccc2n1C1CCC3O1` the figure was -71.9% (active); with `CCCC[N+]1(C)[C@@H]2CC(OC(=O)[C@@H](CO)c3ccccc3)C[C@H]1[C@@H]1O[C@@H]12` (some centres not stated), 2.27% (inactive).
With `CN(C)[C@@H]1C(=O)C(C(N)=O)C(=O)[C@@]2(O)C(=O)C3C(=O)c4c(O)cccc4[C@@](C)(O)C3[C@H](O)C12` (some centres not stated) the figure was -0.0524% (inactive).
With `C[C@@H]1C[C@@H]([C@H](O)CC2CC(=O)NC(=O)C2)C(=O)[C@@H](C)C1`, the activity change, negative = inhibition is -81.3% (active) and -84.7% (active).
With `C[C@]12CCC(=O)C=C1CC[C@@H]1[C@@H]2C(=O)C[C@]2(C)C(=O)CC[C@@H]12` the figure was 8.66% (inactive); with `C[C@]12CC[C@H]3[C@@H](CCC4=CC(=O)CC[C@@H]43)[C@@H]1CC[C@@H]2O`, -79.7% (active).
The figure for `CO[C@H]1[C@H](O)[C@@H](O[C@H]2CC[C@]3(C=O)C4CC[C@]5(C)[C@@H](C6=CC(=O)OC6)CC[C@]5(O)C4CC[C@@H]3C2)O[C@@H](C)[C@@H]1O` (some centres not stated) is -88% (active); for `CC(C)[C@@H](CN1CC[C@@](C)(c2cccc(O)c2)[C@@H](C)C1)NC(=O)[C@H]1Cc2ccc(O)cc2CN1` it is 7.74% (inactive); for `Cc1cc(C)cc(C(=O)OC2CC3CCC(C2)N3C)c1` (configuration not stated) it is -12.3% (inactive) and -9.52% (inactive).
The figure for `O=C(N[C@H]1CN2CCC1CC2)c1ccc(Cl)cc1` is 10.2% (inactive) and 9.22% (inactive).
With `Cc1nnc2n1-c1ccc(Cl)cc1C(c1ccccc1Cl)=NC2`, the activity change, negative = inhibition was 18.7% (inactive).
The figure for `Cc1cccc(Cc2cnc[nH]2)c1C` is 32.1% (inactive).
The figure for `CCCCOC(=O)c1ccccc1C(=O)OCCCC` is 3.08% (inactive) and -9.32% (inactive); for `c1cncc(C2CCCN2)c1` (configuration not stated) it is 2.36% (inactive); for `C[C@@H]1CN(Cc2ccc(F)cc2)CCN1C(=O)COc1ccc(Cl)cc1NC(N)=O` it is -3.05% (inactive).
With `CCC[C@@H]1CC2=CC(=O)CC[C@]2(C)[C@H]2CC[C@@]3(C)[C@@H](CC[C@@]3(O)CCC(=O)O)[C@H]12` the figure was 17.5% (inactive); with `C[C@]12C[C@H]3S[C@H]3C[C@@H]1CC[C@@H]1[C@@H]2CC[C@]2(C)[C@@H](O)CC[C@@H]12`, -16.5% (inactive); with `C[C@H]1OC(O[C@H]2[C@@H](O)CC(O[C@H]3[C@@H](O)C[C@H](O[C@H]4CC[C@]5(C)C6CC[C@]7(C)[C@@H](C8=CC(=O)OC8)[C@@H](O)C[C@]7(O)[C@@H]6CC[C@@H]5C4)O[C@@H]3C)O[C@@H]2C)C[C@H](O)C1O` (some centres not stated), -71.3% (active).
For the molecule `COc1cc([C@@H]2c3cc4c(cc3[C@H](OC(C)=O)[C@H]3COC(=O)[C@H]23)OCO4)cc(OC)c1OC`, the activity change, negative = inhibition was -81.6% (active).
In the case of `CCCCCCC(C)(C)c1ccc(C2CC(O)CCC2CCCO)c(O)c1` (configuration not stated), the activity change, negative = inhibition is 0.246% (inactive).
The figure for `C[N+]1(C)CCc2cc3c(cc2[C@H]1C1OC(=O)c2c1ccc1c2OCO1)OCO3` (some centres not stated) is 9.96% (inactive).
